Experimental data from PubChem BioAssay AID2314 (National Center for Advancing Translational Sciences (NCATS), 2010).
Hit rate of the full screen: of about 300,000 compounds, about 37,000 (12%) were called active. Cut-off read from the data, not from the text of the source: active = max response mostly above about 13% (no sharp cut-off); inactive = mostly below about 14%. The full list was thinned out, with actives kept by preference.

Assay: Cycloheximide Counterscreen for Small Molecule Inhibitors of Shiga Toxin; note: read at 38.3 µM for the half of the compounds with a filed dose; 0% is about no effect
Settings: cell reporter, cycloheximide protein synthesis inhibition counterscreen; active compounds read high

| Structure (SMILES) | max response |
| --- | --- |
| COC(=O)c1ccc(NC(=O)c2ccccc2NS(=O)(=O)c2ccccc2)cc1 | 7.47% (inactive) |
| Cc1ccc(C2C3=C(Nc4[nH]n(-c5ccccc5)c(=O)c42)c2ccccc2C3=O)cc1 (stereo unspecified) | -3.8% (inactive) |
| CCN(CC)CCCNC(=O)CCc1ccccc1 | 10.2% (inactive) |
| COc1cccc(OC)c1C(=O)NC(=S)NCc1ccco1 | 5.2% (inactive) |
| CC(=O)Nc1ccc(/C=C/C(=O)c2ccccc2)cc1 | 30.5% (active) |
| COc1ccc(/C=C/C(=O)NC(=S)N2CCCC(C(N)=O)C2)cc1 (stereo unspecified) | 12.7% (inactive) |
| O=C1NC(=O)C2C1C(c1ccc([N+](=O)[O-])cc1)=NN2Cc1ccccc1 (stereo unspecified) | -2.84% (inactive) |
| Cc1cc(Cl)ccc1OCc1nc(-c2ccncc2)no1 | 35.5% (active) |
| Cc1c(-c2ccccc2)n[nH]c1C(=O)N=Nc1c(O)[nH]c2ccccc12 | 8.32% (inactive) |
| O=C(Nc1ccc2oc(-c3ccc4ccccc4c3)nc2c1)c1cccs1 | 42.5% (active) |
| COc1ccc(N2CCN(S(=O)(=O)c3ccc4c(c3)NC(=O)C(C)C(=O)N4)CC2)cc1 (stereo unspecified) | -1.38% (inactive) |
| CN1CCN(Cc2nc3cc(NC(=O)COc4ccc([N+](=O)[O-])cc4)ccc3n2C)CC1 | -3.77% (inactive) |
| O=c1c2ccccc2ncn1CCCCOc1ccccc1F | 1.24% (inactive) |
| COc1ccc(C(=O)NC(=S)NNC(=O)CCc2ccccc2)cc1 | 10.3% (inactive) |
| O=C(c1ccc(F)cc1)N1CCCC(C(=O)N2CCCCC2)C1 (stereo unspecified) | -3.54% (inactive) |
| Cc1ccc2nc(SCc3cn4c(C)cc(C)nc4n3)[nH]c2c1 | -4.98% (inactive) |
| COc1ccc(/C=N/OCc2ccccc2C#N)c(OC)c1 | 38% (active) |
| CC1=C(C(N)=O)C(c2ccc(Br)cc2)n2ncnc2N1 (stereo unspecified) | -0.44% (inactive) |
| CCc1ccc(OC(C)C(=O)Nc2ccc(S(=O)(=O)Nc3cc(C)on3)cc2)cc1 (stereo unspecified) | -1.86% (inactive) |
| c1ccc2c(NC3C4CC5CC(C4)CC3C5)nc(N3CCOCC3)nc2c1 (stereo unspecified) | -3.82% (inactive) |
| CCC(=O)Nc1nc(C)c(C(=O)Nc2cccc(Cl)c2)s1 | 16.2% (active) |

| Structure (SMILES) | max response |
| --- | --- |
| Cc1cccc(NC(=O)c2nnn(-c3cccc(C(F)(F)F)c3)c2N)c1 | 19.9% (inactive) |
| COC(=O)c1sccc1NC(=S)Nc1ccc(C)cc1 | 25.3% (inactive) |
| COC(=O)c1nc(NC(=O)c2ccc(F)cc2)n[nH]1 | -1.65% (inactive) |
| Cc1nnc(N(Cc2ccco2)C(=O)c2ccno2)s1 | -2.88% (inactive) |
| Cc1cc(=O)cc(C)n1-c1ccc(Cl)c(Cl)c1 | -2.09% (inactive) |
| COc1cc(C(=O)OC2CCOC2=O)c([N+](=O)[O-])cc1OC (stereo unspecified) | -5.93% (inactive) |
| O=S(=O)(NCc1ccco1)c1cnc(Cl)c(Cl)c1 | -2.82% (inactive) |
| CCC(=O)c1cc2c(cc1NC(=O)c1cccs1)OCCO2 | -4.08% (inactive) |
| COc1cc(OC)cc(C(=O)N[C@H](C(=O)Nc2nc3ccccc3[nH]2)C(C)C)c1 | 0.422% (inactive) |
| O=C(CNC(=O)C1COc2ccccc2O1)N/N=C/c1cc(Br)c(O)c(Br)c1 (stereo unspecified) | -2.17% (inactive) |
| Cc1ccc(Nc2nc(-c3ccc(O)cc3O)cs2)nc1 | 50.9% (active) |
| N#CCC(=O)N/N=C/c1ccc(SCC(=O)Nc2ccccc2)o1 | 2.34% (inactive) |
| COc1ccc(CCNC(=O)CSc2nc(-c3ccc(OC)c(OC)c3)ccc2C#N)cc1 | -0.296% (inactive) |
| CCOC(=O)c1c(-c2ccccc2)oc2ccc(OCC(=O)NN)cc12 | -3.08% (inactive) |
| Cc1ccc(CCNC(=O)c2ccc3nc4ccccc4c(=O)n3c2)cc1 | 4.5% (inactive) |
| C/C(=N\NS(=O)(=O)c1cccc([N+](=O)[O-])c1)c1cc2ccccc2o1 | 1.29% (inactive) |
| COc1ccc(CNC(=O)C(C)NCc2ccccc2Cl)cc1 (stereo unspecified) | -2.73% (inactive) |
| Fc1cc(F)c2nc(N3CCOCC3)sc2c1 | 36.9% (active) |
| CCOC(=O)Cc1csc(NC(=O)Nc2ccccc2)n1 | 21.8% (active) |
| O=C(/C=C/c1ccc(Cl)cc1Cl)NCc1ccco1 | 34.8% (active) |
| Cn1c(-c2ccco2)nc2cc3ccccc3cc21 | 16.7% (active) |

| Structure (SMILES) | max response |
| --- | --- |
| COc1ccc(-n2ncc3c2CC(C)(C)CC3NC(=O)CCc2c(C)nn(C)c2C)cc1 (stereo unspecified) | 0.573% (inactive) |
| CCCC[C@H]1COCCS(=O)(=O)N1Cc1cccc(Cl)c1 | 0.203% (inactive) |
| CCCCCOc1ccc(CSC2=NCCN2)cc1[N+](=O)[O-] | 16.2% (active) |
| O=C(c1noc2c1CCCC2)N1CCc2ccccc2C1 | 40.9% (active) |
| CCN(CC)c1ccc(/C=N/Nc2nc(C)cc(=O)[nH]2)cc1 | 1.51% (inactive) |
| COc1ccccc1Oc1ccc(N2CC(C(=O)OCC(=O)c3ccc(F)cc3)CC2=O)cc1 (stereo unspecified) | 1.71% (inactive) |
| O=C(COC(=O)c1ccc(N2CCCC2=O)cc1)c1ccc(OC(F)F)cc1 | 2.45% (inactive) |
| COCCn1c(C)cc(C(=O)CSc2nc3ccccc3c(=O)n2C(C)COC)c1C (stereo unspecified) | 13.4% (inactive) |
| COCCCn1c(SCC(=O)NC2CCCC2)nnc1-c1ccccc1 | -2.3% (inactive) |
| S=C(NCc1cccnc1)Nc1ccc(Cl)cc1Cl | 9.37% (inactive) |
| COc1ccc(C(=O)NCCc2ccc(S(N)(=O)=O)cc2)cc1OC | 9.83% (inactive) |
| Cc1ccc(S(=O)(=O)N2CCC(=O)N([C@H](COCc3ccccc3)Cc3ccccc3)CC2)cc1 | 7.08% (inactive) |
| Cc1ccc(S(=O)(=O)c2ccc(Oc3ccccc3)cc2)cc1 | -0.97% (inactive) |
| C=CCn1c(C23CC4CC(CC(C4)C2)C3)n[nH]c1=S | -2.9% (inactive) |
| CCCCC(C(=O)NC(C)(C)C)N(Cc1ccccc1)C(=O)c1snc(C(N)=O)c1N (stereo unspecified) | -0.829% (inactive) |
| Clc1ccc(-c2cc(COc3ccccc3)no2)cc1Cl | -2.19% (inactive) |
| O=C1CCc2cc(S(=O)(=O)N3CCC(C(=O)NCc4ccccc4Cl)CC3)ccc2N1 | 5.54% (inactive) |
| Oc1ccc(Br)cc1C=Nc1ccc2[nH]ncc2c1 | -2.62% (inactive) |
| O=C(CN1C(=O)COc2ccccc21)Nc1ccc(F)cc1 | 44.7% (active) |
